The values that follow come from PubChem BioAssay.

“And” between values parts separate entries of the source, which are not always exact repeats. Equal entries are not always repeated. The source made the active and inactive calls. Unless noted, how the calls were made is not given here.

Assay [1] is described as follows: P. berghei load reduction in hepatocytes – cell-based, HepG2, luciferase luminescence, HepG2 viability, primary screen (AID 624349; in the data active means parasite load remaining mostly below about 12%, no sharp cut-off; inactive means mostly above about 10%;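 further: 100% = mean of DMSO negative control wells on the same plate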). The conditions noted are these: P. berghei liver stage in HepG2, luciferase luminescence, concentration not given here; parasite load remaining: stronger effect = lower value; viability: measured here: HepG2 viability without parasites.
A short description of assay [2]: EMT-state selective cytotoxicity in co-culture – imaging, PC-3E GFP, TEM4-18 mCherry, primary screen (AID 1345086;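 active means compounds killing one labelled cell type while sparing the other, by normalised counts and ratio limits, not self-fluorescent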;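 on all read-outs here: cells exposed to compound for 72 h before imaging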;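 on red/green cell ratio (normalised): normalised mesenchymal count divided by normalised epithelial count so high means epithelial killing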). The conditions noted are these: PC-3E GFP / TEM4-18 mCherry co-culture, imaging cell counts, at 1 µM; for red/green cell ratio (normalised): actives lie on both sides.
Assay [3] is described as follows: viability loss with induced miR-34 in A549 – imaging, A549 dox-inducible miR-34, nuclei and caspase counts, primary screen (AID 1347080;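 active means compounds whose cell count with miR-34 switched on is under 0.7 times the count with it off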). The conditions noted are these: A549 miR-34 inducible, Hoechst nuclei count, 48 h.
Assay [4] deals with Mitogen-activated protein kinase 7 (Homo sapiens) (UniProt Q13164). Briefly: Gal4-ERK5 driven luciferase induction – cell-based, HTS, primary screen (AID 1508626;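 active means luciferase signal above three times the same-plate solvent-only control wells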;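 further: luciferase driven by Gal4-ERK5 fusion binding five Gal4 sites before minimal TATA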). Particulars: HeLa Gal4-ERK5 transactivation, 18 h, at 5 µM, stronger effect = higher value.
The nature of assay [5]: compounds altering circadian rhythm period length – cell-based, LOPAC library, luminescence reporter (AID 2774).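 Further: values are relative to mean of DMSO wells on each plate.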 The conditions noted are these: circadian reporter cells, at 7 µM, actives lie on both sides.
The test system of assay [6] is Hepatitis C virus NS3 helicase. Briefly: blockers of NS3h binding to ssDNA – biochemical, fluorescence polarization, LOPAC1280 library, primary screen (AID 687035; in the data active means inhibition above about 37%). Particulars: Purified HCV NS3 helicase, Cy5-dT15 ssDNA binding fluorescence polarization; stronger effect = higher value; concentration not given here.
Assay [7] is described as follows: compounds altering Cy5-DNA-NS3h complex signal – biochemical, LOPAC1280, artefact control for HCV NS3 helicase inhibitor project (AID 687037). Particulars: Cy5-DNA-NS3h complex fluorescence interference counterscreen. (A counterscreen serves to expose hits that act by an unwanted route or on another target.)
Assay [8] has as its system Aerobactin synthetase IucA (Klebsiella pneumoniae). The assay is described as follows: inhibition of K. pneumoniae IucA enzyme – biochemical, Tocris library, absorbance (AID 1345561).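 Further: 100% = enzyme without compound and 0% = no enzyme.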 Particulars: purified IucA enzyme assay, absorbance (OD) read-out; stronger effect = lower value;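 tested at 8 µM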.
Assay [9] relates to Aerobactin synthetase IucA (Klebsiella pneumoniae, hypervirulent). Briefly: biochemical IucA inhibition screen of LOPAC library by absorbance (AID 1346212).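 Further: 100% = no compound wells and 0% = no enzyme wells.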 The conditions noted are these: IucA enzyme assay, absorbance (OD) readout; stronger effect = lower value;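 tested at 8 µM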.
The nature of assay [10]: blockers of cellular phospholipid synthesis – cell-based, LOPAC library, screen 4, primary screen (AID 1347384). The conditions noted are these: animal cells, phospholipid biosynthesis inhibition screen; at 10 µM.
The nature of assay [11]: MELAS cybrid and Rieske KO viability enhancers – cell-based, MELAS cybrids, Rieske KO mouse fibroblasts, CellTiter-Glo, primary screen (AID 1508586;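 active means mean z-score across replicates of 1.96 or higher in either the MELAS or the Rieske mutant cell line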;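 further: z relative to plate mean and SD of compound and empty wells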). Particulars: low glucose. On the technique in general: ATP-based viability assays read luminescence as a measure of living cells.
The nature of assay [12]: galactose survival enhancers in mitochondrial complex I cybrids – cell-based, galactose medium, ATP luminescence, primary screen (AID 1645843;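 active means z-score of at least 1.8 in each of two replicates, scored against plate mean and spread of sample wells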;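 further: positive z means more ATP and so rescue of galactose-driven cybrid death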). The conditions noted are these: complex I mutant cybrid cells, 72 h, stronger effect = higher value.
Assay [13] can be described thus: compounds altering viability of human ES cells (AID 493140).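 Further: cells exposed to compounds for four days before counting.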 The conditions noted are these: human embryonic stem cell survival screen; stronger effect = higher value.
Where [14] appears, read: measured here: epithelial PC-3E GFP cell survival.
[15] abbreviates: measured here: mesenchymal TEM4-18 mCherry cell survival.
Where [16] appears, read: measured here: relative caspase fold change +Dox/-Dox.
Setting [17] is: measured here: total cells with miR-34 induction, stronger effect = lower value.
The mark [18] stands for this setting: measured here: total cells without miR-34 induction.
Where [19] appears, read: stronger effect = lower value, cell number ratio, induced over uninduced.
Setting [20] is: MELAS cybrid survival, CellTiter-Glo 48 h, stronger effect = higher value.
[21] abbreviates: Rieske KO mouse fibroblast survival, CellTiter-Glo 72 h.

Chain of Mitogen-activated protein kinase 7 (Homo sapiens) (Q13164 whole entry, looked up, the tested form may be a part): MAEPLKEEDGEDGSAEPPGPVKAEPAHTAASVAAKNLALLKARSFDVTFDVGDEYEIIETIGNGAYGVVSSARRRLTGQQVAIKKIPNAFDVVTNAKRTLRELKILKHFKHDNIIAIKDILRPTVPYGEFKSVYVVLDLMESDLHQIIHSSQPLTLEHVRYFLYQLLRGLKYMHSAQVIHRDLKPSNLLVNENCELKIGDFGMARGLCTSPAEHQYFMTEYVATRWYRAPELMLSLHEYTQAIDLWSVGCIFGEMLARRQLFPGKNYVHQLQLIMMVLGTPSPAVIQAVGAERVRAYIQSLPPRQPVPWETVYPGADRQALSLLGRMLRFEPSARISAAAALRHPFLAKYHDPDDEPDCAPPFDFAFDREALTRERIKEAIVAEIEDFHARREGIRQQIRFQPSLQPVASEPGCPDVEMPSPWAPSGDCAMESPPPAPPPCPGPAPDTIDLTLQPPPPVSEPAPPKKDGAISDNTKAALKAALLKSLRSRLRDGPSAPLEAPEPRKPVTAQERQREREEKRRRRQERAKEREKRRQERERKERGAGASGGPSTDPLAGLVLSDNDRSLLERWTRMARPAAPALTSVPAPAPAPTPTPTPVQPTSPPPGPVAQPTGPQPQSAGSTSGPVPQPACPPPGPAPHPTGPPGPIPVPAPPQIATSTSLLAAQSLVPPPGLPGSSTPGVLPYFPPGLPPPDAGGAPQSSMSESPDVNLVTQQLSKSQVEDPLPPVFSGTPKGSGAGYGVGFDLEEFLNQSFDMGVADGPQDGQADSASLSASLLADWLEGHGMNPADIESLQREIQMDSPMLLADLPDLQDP

On to `CC(CC(C(N)=O)(c1ccccc1)c1ccccc1)N(C)C` (stereo unspecified), for which the parasite load remaining in assay [1] is 59.7% (inactive). The viability in assay [1] amounted to 166%. Also, the red/green cell ratio (normalised) in assay [2] was 0.86 (inactive). For the same compound, the normalised cell number in assay [2] (setting [14]) was 1.14; in assay [2] (setting [15]) it was 0.99. For the same compound, the results for the fold change in assay [3] (stronger effect = lower value) and in assay [3] (setting [16]) were 0.911 (inactive) and 5.38, respectively. Moreover, the cell count in assay [3] (setting [17]) came out at 11900; in assay [3] (setting [18]), 13000. Besides, the luciferase signal in assay [4] was 172 AU (inactive).

For the compound `C#C[C@@H]1CC2C3CCC4=C[C@@H](OC(C)=O)CCC4C3CC[C@]2(C)[C@H]1OC(C)=O` (stereo partly specified), the parasite load remaining in assay [1] is 19.4% (inactive). For the same compound, the viability in assay [1] stood at 101%. In addition, in assay [2], the red/green cell ratio (normalised) is 0.9 (inactive). Moreover, the normalised cell number in [2] (setting [14]) is 1.25; in [2] (setting [15]), 1.12. Further, the fold change in assay [3] (stronger effect = lower value) was 0.854 (inactive); in assay [3] (setting [16]), 3.71. Also, the cell count in [3] (setting [17]) amounted to 11300; in assay [3] (setting [18]), 13200.

Regarding `CN1CCC(c2c[nH]c3ccc(O)cc23)CC1`, in assay [5], the period change was -0.16 h (inactive). Besides, the inhibition in assay [6] was -2% (inactive). Also, the fluorescence ratio (interference) in [7] is 1 (inactive). Moreover, the remaining activity in assay [8] is 116% (inactive); in [9], 119% (inactive). Moreover, the fold change in assay [3] (stronger effect = lower value) is 1.01 (inactive); in assay [3] (setting [19]) it was 0.949 (inactive) and 0.908 (inactive); in [3] (setting [16]), 1.73 and 0.894 and 0.857. Moreover, the cell count is 10800 and 7640 and 9030 in assay [3] (setting [17]); 10700 and 8050 and 9950 in [3] (setting [18]). In addition, the compound was classed as inactive in assay [10]. Moreover, the z-score was -0.212 (inactive) in assay [11] (setting [20]); -0.062 in assay [11] (setting [21]); 0.06 (inactive) and -0.325 (inactive) in [12].

In the case of `CCNC1(c2cccs2)CCCCC1=O` (stereo unspecified), the survival in assay [13] is 13.6 (inactive). Besides, in assay [1], the parasite load remaining was 136% (inactive). Moreover, in assay [1], the viability stood at 77%. Also, in [2], the red/green cell ratio (normalised) was 0.77 (inactive). Moreover, the normalised cell number worked out at 1.37 in assay [2] (setting [14]) and 1.05 in [2] (setting [15]). The fold change in [3] (stronger effect = lower value) was 0.914 (inactive); in assay [3] (setting [16]), 0.59. For the same compound, the values for the cell count in [3] (setting [17]) and in assay [3] (setting [18]) were 8750 and 9570, respectively.

Take `S=C(NC1CCCCC1)N1CCC(c2cnc[nH]2)CC1`: the period change in assay [5] was -1.93 h (inactive). The inhibition in assay [6] was -3% (inactive). Moreover, the fluorescence ratio (interference) in [7] was 0.9 (inactive). Further, the remaining activity in assay [8] was 89.7% (inactive); in [9], 99.4% (inactive). The fold change in [3] (stronger effect = lower value) is 0.921 (inactive); in assay [3] (setting [19]), 0.93 (inactive); in [3] (setting [16]), 1.06 and 0.678. Further, the cell count was 8920 and 7940 in assay [3] (setting [17]); 9690 and 8540 in [3] (setting [18]). Besides, the result in assay [10] was inactive. The z-score in [11] (setting [20]) was 0.603 (inactive); in assay [11] (setting [21]), 0.478; in assay [12], -0.46 (inactive) and -0.595 (inactive).

As to `C#CCOC(=O)C1=CCCN(C)C1`, the period change in assay [5] was -0.055 h (inactive). Besides, the inhibition in assay [6] was -1% (inactive). The fluorescence ratio (interference) in assay [7] is 1 (inactive). In addition, the remaining activity was 105% (inactive) in assay [8] and 121% (inactive) in assay [9]. The fold change in assay [3] (stronger effect = lower value) was 1.05 (inactive); in assay [3] (setting [19]) it was 0.926 (inactive); in assay [3] (setting [16]) it was 1.99 and 0.981. For the same compound, the cell count in assay [3] (setting [17]) was 10200 and 8480; in assay [3] (setting [18]) it was 9640 and 9160. Moreover, the compound was called inactive in assay [10]. In addition, the z-score in assay [12] is -0.93 (inactive) and -0.57 (inactive).

Consider `CCC1(CC)C(=O)NC(=O)NC1=O`, for which, in [2], the red/green cell ratio (normalised) is 0.85 (inactive). For the same compound, the normalised cell number in assay [2] (setting [14]) amounted to 0.92; in assay [2] (setting [15]) it was 0.78.

In the case of `COC(=O)[C@@H]1C[C@H](OC(C)=O)C(=O)[C@H]2[C@@]1(C)CC[C@H]1C(=O)O[C@H](c3ccoc3)C[C@]21C`, the red/green cell ratio (normalised) in [2] is 1.04 (inactive). For the same compound, the normalised cell number is 0.84 in assay [2] (setting [14]) and 0.87 in [2] (setting [15]). Besides, in [4], the luciferase signal was 52 AU (inactive).

What is called viability is a read-out of living cells in per cent, often relative to untreated cells. By inhibition is commonly meant the drop in the measured response relative to a control, in per cent. Broadly, the remaining activity is the signal under treatment as a percentage of the control signal.
